In PubChem BioAssay one finds composite z-score and z-score data, which are given here for 18 compounds.

Assay [1] deals with XIP peptide (Xip251-270) binding. As to the kind of experiment: XIP fragment 251-270 binding compounds – biochemical, small-molecule microarray, fluorescence 635/667 nm, 0.1 µg/mL protein, primary screen (AID 1182). To be noted: fluorescent protein binding, 635 nm, higher = more signal, called active from +8 up or from −8 down.
Assay [2] relates to XIP peptide (Xip251-270). Briefly: compounds binding XIP fragment 251-270 – biochemical, small-molecule microarray, fluorescence 635/667 nm, 0.5 µg/mL protein, primary screen (AID 1183). Conditions: fluorescence 635 nm, higher = more signal.
Assay [3] can be described thus: blood-stage malaria parasite viability loss – strain 3D7, DAPI fluorescence, 100 nL, primary screen (AID 1184).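 Further: parasites grown inside human red blood cells in medium with human serum.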 Conditions: P. falciparum 3D7 growth, 3 d, higher = more signal.
The target of assay [4] is Homeobox protein Hox-A13 (Mus musculus) (UniProt Q62424). Briefly: disruptors of Hoxa13 oligonucleotide interaction – biochemical, fluorescence polarization, labeled oligonucleotide, primary screen (AID 1185). To be noted: Hoxa13:DNA binding, 15 min, higher = more signal, called active from +8 up or from −8 down.
Chain of Homeobox protein Hox-A13 (Mus musculus) (Q62424 whole entry, looked up): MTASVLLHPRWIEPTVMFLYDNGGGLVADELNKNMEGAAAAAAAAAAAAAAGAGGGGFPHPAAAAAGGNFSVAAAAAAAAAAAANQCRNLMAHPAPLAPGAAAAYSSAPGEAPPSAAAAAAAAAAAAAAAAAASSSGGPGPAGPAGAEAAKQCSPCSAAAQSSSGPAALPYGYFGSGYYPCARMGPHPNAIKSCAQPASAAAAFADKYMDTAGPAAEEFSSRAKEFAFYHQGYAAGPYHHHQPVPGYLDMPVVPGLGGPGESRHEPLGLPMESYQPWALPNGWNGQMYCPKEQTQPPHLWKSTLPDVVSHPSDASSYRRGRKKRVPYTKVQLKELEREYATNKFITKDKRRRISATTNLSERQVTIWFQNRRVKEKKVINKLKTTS
The nature of assay [5]: blockers of DNA damage checkpoint Chk1 activation – imaging, HeLa, hydroxyurea, phospho-Chk1 antibody, percent positive cells, primary screen (AID 1186). To be noted: hydroxyurea-induced phospho-Chk1 immunofluorescence imaging, higher = more signal.
A short description of assay [6]: blockers of DNA damage checkpoint Chk1 activation – imaging, HeLa, hydroxyurea, phospho-Chk1 nuclear intensity, primary screen (AID 1187). Conditions: hydroxyurea-induced phospho-Chk1 immunofluorescence imaging, higher = more signal.

Each structure is given as a SMILES string. Activity calls are given as the source filed them. Unless noted, how the calls were made is not given here.

Turning to `CN1C(=O)C2C=CC(C(O)c3ccccn3)N(Nc3ccccc3)C2C1=O` (stereo not drawn), the composite z-score is 0.632 (inactive) in assay [1] and 0.325 in assay [2]. Further, the z-score in assay [3] was 0.0014; in assay [4], -7.19 (inactive); in assay [5] it was -0.827 (inactive); in assay [6], -1.12 (inactive).

Consider `CCOC(=O)C1=C[C@@H](CC)N(S(=O)(=O)c2ccc(C)cc2)[C@H]1c1ccccc1`, for which the figures for the composite z-score in assay [1] and in assay [2] were 0.54 (inactive) and 0.208, respectively. In addition, the z-score was -1.81 in assay [3], -2.63 (inactive) in assay [4], 0.553 (inactive) in assay [5] and 0.54 (inactive) in assay [6].

As for `CCOC(=O)C1=CC[C@@H](c2ccccc2)N(S(=O)(=O)c2ccc(C)cc2)[C@H]1C(=O)OCC`, the composite z-score in assay [1] was 0.414 (inactive); in assay [2], -0.404. Further, the z-score in assay [3] was -0.799; in assay [4], -5.23 (inactive); in assay [5], 0.0256 (inactive); in assay [6], -0.831 (inactive).

On to `CCCCCN1CC=CC23O[C@@H]4C=CCOC(=O)[C@@H]4[C@H]2C(=O)N(CCCO)[C@@H]3C1=O` (stereo partly drawn), for which the composite z-score in assay [1] was 0.591 (inactive); in assay [2] it was 0.747. For the same compound, the z-score in assay [3] was -1.8; in assay [4], -3.67 (inactive); in assay [5], 0.679 (inactive); in assay [6] it was 0.402 (inactive).

For the compound `COc1ccc([Si](C)(C)[C@H]2[C@H](CC(=O)N(CCO)Cc3ccccc3)O[C@@]3(C(=O)N(Cc4cccc(N5CCC5=O)c4)c4ccccc43)[C@@H]2C)cc1`, the results for the composite z-score in assay [1] and in assay [2] were 0.0163 (inactive) and 0.281, respectively. Besides, the z-score in assay [3] was -2.84; in assay [4], -2.16 (inactive); in assay [5], -1.46 (inactive); in assay [6], -1.2 (inactive).

In the case of `COC(=O)[C@@]1(Cc2ccc(OC)cc2)[C@H]2c3cc(C(=O)N4CCCC4)n(CCc4c[nH]c5cc(F)ccc45)c3C[C@H]2CN1C(=O)c1ccccc1`, the composite z-score in assay [1] is 1.31 (inactive); in assay [2] it was 0.687. Also, the z-score in assay [3] was -1.66; in assay [4], 0.828 (inactive); in assay [5] it was 0.527 (inactive); in assay [6] it was 0.598 (inactive).

As for `CCOC(=O)C[C@H]1[C@H](OC(=O)c2ccc(-c3ccccc3)cc2)[C@@H](NC(=O)Cc2ccc(OC)cc2)c2cc(OCCCO)ccc2N1C(=O)c1ccc2ccccc2n1`, the composite z-score in assay [1] was -0.0562 (inactive); in assay [2], 0.111. The z-score is 0.351 in assay [3], -2.51 (inactive) in assay [4], -0.42 (inactive) in assay [5] and -0.0198 (inactive) in assay [6].

With `CC(C)Cc1ccc(CN2CC[C@@H](NS(=O)(=O)c3ccccc3)C2)cc1`, the composite z-score in assay [1] was -0.479 (inactive); in assay [2] it was 0.0054. The z-score in assay [3] is -0.438; in assay [4], -4.79 (inactive); in assay [5], -0.853 (inactive); in assay [6], -1.1 (inactive).

As to `CS(=O)(=O)CCOC(=O)C1=CC(CCCO)=CC(c2cccs2)N(Cc2cc3c(cc2Br)OCO3)C=C1C(=O)OCCS(C)(=O)=O` (stereo not drawn), the composite z-score in assay [1] is 0.555 (inactive); in assay [2] it was 0.634. The z-score in assay [3] was -3.01; in assay [4], -2.91 (inactive); in assay [5], -0.169 (inactive); in assay [6], 0.132 (inactive).

On to `CS(=O)(=O)CCOC(=O)C1=CC(c2ccc(CO)cc2)=CC(C2CC2)N(Cc2cc3c(cc2Br)OCO3)C=C1C(=O)OCCS(C)(=O)=O` (stereo not drawn), for which the figures for the composite z-score in assay [1] and in assay [2] were 0.0295 (inactive) and 0.639, respectively. Moreover, the z-score in assay [3] was -2.58; in assay [4], -2.94 (inactive); in assay [5], -0.572 (inactive); in assay [6], -0.534 (inactive).

For the compound `CCOC(=O)C[C@H]1[C@H](OC(=O)Cc2ccc3c(c2)OCO3)[C@@H](NC(=O)C2CCCCC2)c2cc(OCCCO)ccc2N1C(=O)Cc1ccc(OC)cc1`, the figures for the composite z-score in assay [1] and in assay [2] were -0.219 (inactive) and 0.128, respectively. Further, the z-score in assay [3] is -0.383; in assay [4] it was -2 (inactive); in assay [5], -0.585 (inactive); in assay [6], -0.868 (inactive).

Take `Cc1ccc(S[C@]2(C(=O)O)CC(=O)N(C3Cc4ccccc4C3)[C@@H]2c2ccc(CO)cc2I)cc1`: the figures for the composite z-score in assay [1] and in assay [2] were -0.33 (inactive) and 0.464, respectively. In addition, the z-score in assay [3] is -0.111; in assay [4] it was -2.79 (inactive); in assay [5], 0.229 (inactive); in assay [6], 0.584 (inactive).

Consider `CCCN1C(=O)[C@]2(COC(c3ccc(OCCCO)cc3)=N2)Cc2ccccc21`, for which the values for the composite z-score in assay [1] and in assay [2] were 1.71 (inactive) and 0.42, respectively. The z-score was -0.755 in assay [3], -6.01 (inactive) in assay [4], -0.0155 (inactive) in assay [5] and 0.239 (inactive) in assay [6].

Take `O=C1OCCC/C=C\[C@H]2OC34C=CCN(Cn5nnc6ccccc65)C(=O)[C@H]3N(CCCCCO)C(=O)[C@@H]4C12` (stereo partly drawn): the composite z-score in assay [1] was 0.145 (inactive); in assay [2] it was 0.545. Besides, the z-score in assay [3] was 0.961; in assay [4], -4.39 (inactive); in assay [5], 0.812 (inactive); in assay [6] it was 0.888 (inactive).

On to `CC1=C2[C@@H](CCc3ccccc3)OB(O)C[C@@H]2n2c(=O)n(-c3ccccc3)c(=O)n2C1`, for which the composite z-score in assay [1] is -0.105 (inactive); in assay [2], 0.777. For the same compound, the z-score in assay [3] was 1.65; in assay [4], -5.44 (inactive); in assay [5] it was -0.0397 (inactive); in assay [6], 0.208 (inactive).

Consider `O=C(O)[C@H]1C[C@H]2C(=O)NCC(=O)N2[C@H]1c1ccc(O)cc1`, for which the composite z-score was 0.267 (inactive) in assay [1] and -0.212 in assay [2]. In addition, the z-score is 0.137 in assay [3], -0.43 (inactive) in assay [4], 0.0056 (inactive) in assay [5] and 0.0301 (inactive) in assay [6].

On to `COc1cc2c(cc1O)C(C)N(Cc1cccc(OC(F)(F)F)c1)CC2` (stereo not drawn), for which the composite z-score was 0.714 (inactive) in assay [1] and 0.907 in assay [2]. Besides, the z-score in assay [3] is -2.03; in assay [4], -3.46 (inactive); in assay [5] it was 0.0708 (inactive); in assay [6] it was -0.033 (inactive).

In the case of `COC(=O)[C@@]1(Cc2ccccc2)N=C(c2ccc(OCCCO)cc2)O[C@H]1c1ccccc1N=[N+]=[N-]`, the composite z-score in assay [1] is 0.856 (inactive); in assay [2] it was 0.887. The z-score in assay [3] was -2.27; in assay [4], 0.459 (inactive); in assay [5], -0.48 (inactive); in assay [6], -0.775 (inactive).
